Bioassay records deposited in PubChem by The Scripps Research Institute Molecular Screening Center.
Hits are enriched below; roughly 2.5% of the tested compounds scored in any of these assays.
PRMT1 inh: blocks human protein arginine methyltransferase 1. recombinant PRMT1, activity-based probe fluorescence polarization. Q99873. hit rate 1.3% among 370,000. inhibition, % at 2.79 µM;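 active = inhibition above about 21% made by adding two undisclosed values, limit read from the data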
Target sequence (Q99873 whole entry, looked up): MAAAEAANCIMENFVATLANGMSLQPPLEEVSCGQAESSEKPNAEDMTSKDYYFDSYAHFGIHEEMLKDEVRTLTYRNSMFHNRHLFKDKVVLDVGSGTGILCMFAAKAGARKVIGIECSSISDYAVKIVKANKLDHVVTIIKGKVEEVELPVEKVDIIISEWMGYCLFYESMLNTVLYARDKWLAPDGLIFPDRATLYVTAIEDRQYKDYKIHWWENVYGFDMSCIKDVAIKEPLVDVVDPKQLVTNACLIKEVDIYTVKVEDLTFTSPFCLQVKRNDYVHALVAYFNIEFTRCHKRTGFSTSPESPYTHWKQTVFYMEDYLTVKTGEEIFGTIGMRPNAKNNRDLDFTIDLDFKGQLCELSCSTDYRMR
LEDGF integ inh: blocks HIV-1 LEDGF/p75-dependent DNA integration. TR-FRET IN-LEDGF/p75 DNA integration, Eu/Cy5. inhibition, % at 3.7 µM. hit rate 0.64% among 370,000. AID 743269;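 active = inhibition above the screen-wide mean plus 3 SD, cut at about 13% in these data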;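 also: signal is the Cy5 over europium emission ratio at 671 and 618 nm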
UHRF1 MBD2 ctr: human UHRF1 methylated DNA binding inhibitors | inhibition, % at 4.4 µM | hit rate 0.75% among 370,000 | Q96T88 | UHRF1 binding to methylated oligo, TR-FRET; in the data active = inhibition above about 21%;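 also: UHRF1 SRA domain binding a hemimethylated CpG hairpin DNA probe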
MBD2 inh: MBD2-methylated oligo binding inhibition; Q9UBB5; TR-FRET, MBD2 binding to methylated oligonucleotide; inhibition, % at 4.4 µM; hit rate 0.31% among 370,000; AID 686964; in the data active = inhibition above about 13%
PRMT1 inh conf: PRMT1 (human) inhibition, FP confirmation. inhibition, % at 2.79 µM. shares compounds with PRMT1 inh. recombinant His-PRMT1, activity-based probe fluorescence polarization. AID 687036. hit rate 42% among 3,300;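 active = mean inhibition across replicates above the hit cutoff derived for the earlier primary screen, cut at about 22% in these data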
Of the large screens only hits and unclear results are named; the others gave an inactive call (follow-up assays come after a bar, where shown).

O=[N+]([O-])c1ccc(Cl)c(S(=O)(=O)NCCc2ccccn2)c1	none
O=C(CNS(=O)(=O)c1ccccc1)OCC(=O)c1ccc([N+](=O)[O-])cc1	PRMT1 inh 80.0 | PRMT1 inh conf 42.3
Cc1cc(C)c([N+](=O)[O-])cc1-c1ccc(/C=N/c2c(-c3ccco3)nc3ccccn23)o1	PRMT1 inh 49.5 | PRMT1 inh conf inactive
Cc1nnc(SCC2=C(C(=O)O)N3C(=O)C(NC(=O)COc4ccc(F)cc4)C3SC2)s1 (stereo not given)	PRMT1 inh 31 | PRMT1 inh conf 23
COc1ccc(/C=C2\SC(=S)N(N3C(=O)CCC3=O)C2=O)cc1O	PRMT1 inh 49 | PRMT1 inh conf inactive
CCOC(=O)CSc1nc2c(sc(=S)n2-c2ccccc2)c(=O)n1-c1ccc(OC)cc1OC	none
Cc1ccc(S(=O)(=O)N2CCCCC2)cc1C(=O)N1CCCCCC1	none
O=c1ccsn1Cc1ccccc1	PRMT1 inh 36.9 | PRMT1 inh conf 44.1
CC(=O)N1CCN(CC(=O)c2ccc(Br)cc2)CC1	none
O=C(CSc1nnc(CNC(=O)c2ccc(F)cc2)o1)NCc1ccc2c(c1)OCO2	none
C[C@H](O)[C@@H]1CN2CCc3ccc(N4CCOCC4)cc3[C@@H]2C[C@@H]1N(C)C(=O)c1ccccc1F	none
Cc1ccc(C)c(S(=O)(=O)Nc2ccc3[nH]c(=O)[nH]c3c2)c1	none
O=C(NC(=S)NC1CCSC1=O)c1ccccc1 (stereo not given)	PRMT1 inh 30 | PRMT1 inh conf inactive
COC(=O)c1ccc(COC(=O)C(NC(=O)Cc2ccccc2)C(C)C)cc1 (stereo not given)	none
CCC(=O)Nc1cc(OC)c(NC(=S)Nc2ccccc2CC)cc1OC	PRMT1 inh 47 | PRMT1 inh conf inactive
C[C@@H](c1ccccc1)N1C[C@H](COCc2ccccc2)Oc2cc(N3CC[C@H](N(C)C)C3)ccc2S1(=O)=O	none
O=c1[nH]c(Cc2ccccn2)nc2scc(-c3ccccc3Cl)c12	none
COc1ccc(C2NC(=O)c3ccccc3O2)cc1 (stereo not given)	none
CCn1c(C)c(C(C)=O)c(N2CCN(c3ccccc3)CC2)nc1=S	PRMT1 inh 37 | PRMT1 inh conf inactive
COc1ccc(-c2csc(=Nc3ccccc3)n2CCO)cc1	PRMT1 inh 59.5 | PRMT1 inh conf inactive
O=C(OC12CCCN(C1)/C(=C/c1cccc(Cl)c1)C2)c1ccc(Cl)cc1 (stereo not given)	none
O=c1c2ccccc2nc(SCCN2CCCCC2)n1CCc1ccccc1	none
CCn1c(NC(=O)c2ccccc2)nc2ccccc21	none
Cc1ccc(-n2nnnc2SCC(=O)c2c(N)n(C3CC3)c(=O)[nH]c2=O)cc1C	none
O=C(O)c1cccc(Cn2c(Cl)c(/C=N/NC(=O)c3cccc(O)c3)sc2=O)c1	none
c1ccc(CSc2cc3ccccc3[nH]2)cc1	none
COc1cc(CNc2ccc3[nH]c(=O)[nH]c3c2)ccc1OCc1ccc(C)cc1	PRMT1 inh 35 | PRMT1 inh conf inactive
CC(=O)CSc1nc2c(c(=O)[nH]c(=O)n2C)n1Cc1cccc(Br)c1	PRMT1 inh 36.3 | PRMT1 inh conf inactive
CCCC(=O)N1CCCC1(C)C(=O)NCCc1ccccn1 (stereo not given)	none
COC(=O)c1cccc(Cn2c(Cl)c(/C=N/Nc3ccccc3C)sc2=O)c1	PRMT1 inh 79.4 | PRMT1 inh conf inactive
O=C(c1ccco1)N(Cc1ccc2c(c1)OCO2)Cc1cc2cc3c(cc2[nH]c1=O)OCO3	none
Cc1ccc(NC(=O)C2C3C=CC(O3)C2C(=O)O)c(C)c1 (stereo not given)	PRMT1 inh 37.1 | PRMT1 inh conf inactive
Oc1oc(-c2ccccc2)nc1C=NCc1ccncc1	none
COc1ccc2sc(C)[n+](C)c2c1	PRMT1 inh 60 | PRMT1 inh conf 30
COCCn1c(C)cc(C(=O)CSc2ccc3ccccc3n2)c1C	PRMT1 inh 35.3 | PRMT1 inh conf inactive
O=c1cc(CN2CCC(Cc3ccccc3)CC2)nc2sccn12	none
O=C(/C=C/c1ccc(-c2ccccc2[N+](=O)[O-])o1)c1ccccc1	PRMT1 inh 28.3 | PRMT1 inh conf inactive
COc1ccc(CCN=Cc2ccccc2O)cc1OC	none
O=C1Nc2ccccc2/C1=C/c1ccccc1F	none
Cc1ccc(/C=C/C(=O)Nc2cccnc2)o1	none
O=C1CC(N2CCC(c3nc4ccccc4o3)CC2)C(=O)N1Cc1cccs1 (stereo not given)	PRMT1 inh 46.9 | PRMT1 inh conf inactive
Cc1cccc(-c2nsc(SCC(=O)c3ccc(Cl)cc3)n2)c1	none
CC(=O)NN1C(=O)/C(=C\c2ccc(Br)o2)SC1=S	none
CCOC(=O)C1=C(C)N=c2s/c(=C/c3cccc(OCC(=O)O)c3)c(=O)n2C1c1ccc(F)cc1 (stereo not given)	PRMT1 inh 40.7 | PRMT1 inh conf inactive
O=C(CN1CC[n+]2c(-c3ccccc3)csc21)c1ccc(Br)cc1	PRMT1 inh 49 | PRMT1 inh conf 55
Cc1ccc(NC(=O)c2cc(S(=O)(=O)N3CCCCC3)ccc2N2CCOCC2)c(C)c1	none
O=C(CNC(=O)c1cccs1)OCC(=O)c1ccc([N+](=O)[O-])cc1	PRMT1 inh 60.5 | PRMT1 inh conf 50.6
COc1ccccc1CNC(=O)NCCCN1CCN(c2ccc(F)cc2)CC1	none
CC(=O)c1cccc(N=c2scc(-c3ccc(S(=O)(=O)N4CCOCC4)cc3)n2CCO)c1	PRMT1 inh 68.7 | PRMT1 inh conf inactive
Cc1ccc(CNC(=O)Cc2nc3nc(C)cc(C)n3n2)cc1	none
COc1ccc(-c2csc(=NCCO)n2-c2ccccc2)cc1	PRMT1 inh 63.6 | PRMT1 inh conf inactive
CCC1CCc2c(sc(NC(=O)c3ccco3)c2C(N)=O)C1 (stereo not given)	none
CCOc1ccc(C(C)=O)cc1CN1C(=O)NC2(CCCCCCC2)C1=O	none
Cc1ccccc1NC(=O)c1sc2nc(N3CCOCC3)c3c(c2c1N)CCCC3	PRMT1 inh 42 | PRMT1 inh conf 41
O=C1CC(Sc2nnnn2-c2ccccc2)C(=O)N1c1cccc(Cl)c1 (stereo not given)	PRMT1 inh 74.1 | PRMT1 inh conf 79.2
O=C(c1ccco1)N1CCN=C1SCc1ccc(F)cc1	none
CC1(C)Cc2c(C#N)c(N3CCCC3)nc(-c3ccco3)c2CO1	PRMT1 inh 26.6 | PRMT1 inh conf 25.8
CCOC(=O)c1sc2nc[nH]c(=O)c2c1C	none
O=C(Cc1ccccc1)NCC(=O)OCC(=O)c1ccc([N+](=O)[O-])cc1	PRMT1 inh 76.4 | PRMT1 inh conf 67.4
COc1cc(OC)cc(N2C(=O)CC(N3CCC(C(=O)N4CCCCC4)CC3)C2=O)c1 (stereo not given)	PRMT1 inh 78 | PRMT1 inh conf inactive
CCCCCCCCSC1=CC(=O)C(OC)=C(OC)C1=O	PRMT1 inh 38.9 | PRMT1 inh conf 87.5
O=C(NCc1cccnc1)c1ccc2c(c1)N(Cc1ccccc1)CCS2	PRMT1 inh 28.8 | PRMT1 inh conf inactive
